# Screening data: PubChem, several laboratories
# TIM10 inh: growth inhibitors of isogenic TIM10 control yeast, primary screen, counter-screen for tim10-1 yeast inhibitor project, luminescence, uHTS; S. cerevisiae TIM10 strain growth, BacTiter-Glo luminescence, 24 h; inhibition, % at 10 µM; 330,000 tested, 1.4% active;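 active = inhibition of 40% or more at the single tested concentration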;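 note: wild-type TIM10 isogenic control strain grown at permissive 25 °C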
# NLRP3 yeast inh: NALP3 inflammasome inhibitors in reconstituted yeast, primary screen, luminescence, uHTS. Yeast reconstituted NLRP3/ASC/caspase-1, beta-gal luminescence, 24 h. inhibition, % at 10 µM. 330,000 tested, 0.39% active;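 active = inhibition of 50% or more; inactive = inhibition below 50%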;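 note: plate controls were induced DMSO wells for no effect and uninduced yeast grown without galactose for full effect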
# PfHsp90 set2: growth inhibition of PfHsp90-expressing yeast, primary screen, antimalarial PfHsp90 inhibitor project, S. cerevisiae, BacTiter-Glo luminescence, single point, set 2; 310,000 tested, 0.32% active; BacTiter-Glo ATP, 48 h; yeast lacking PDR1 and PDR3 efflux regulators; inhibition, % at 9.4 µM;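 active = every replicate shows inhibition above about 80%, whatever the replicate mean, limit read from the data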;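 note: 0% = DMSO neutral controls and 100% = 20 µM radicicol positive controls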
# tim23-1 inh: growth inhibitors of tim23-1 mutant yeast, primary screen, luminescence, uHTS; 330,000 tested, 1.3% active; S. cerevisiae tim23-1 growth, BacTiter-Glo luminescence, 24 h; inhibition, % at 20 µM;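 active = growth inhibition of the mutant yeast at or above 50%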;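 note: temperature-sensitive mutant grown at 25 °C; plate controls were DMSO-treated mutant yeast for no effect and medium wells lacking yeast for full effect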
# SKKanGAS inh: S. pyogenes SKKanGAS growth inhibitors in kanamycin, primary screen, streptokinase expression inhibitor project, SKKanGAS strain, BacTiter-Glo luminescence. 300,000 tested, 1.3% active. AID 1662, 2009. inhibition, % at 7.5 µM. 6 h;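 active = mean replicate score, as percent of positive control median, at least 50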;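 note: strain carries kanamycin resistance gene driven by streptokinase promoter and grows in 40 µg/ml kanamycin; loss of luminescence reflects streptokinase promoter inhibition or plain growth inhibition; 0% = median of DMSO wells and 100% = positive control at its reference dose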
# tim10-1 inh: growth inhibitors of tim10-1 mutant yeast, primary screen, luminescence, uHTS | AID 463190, 2010 | 330,000 tested, 2.2% active | S. cerevisiae tim10-1 ts strain growth, BacTiter-Glo, 24 h | inhibition, % at 20 µM;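 active = inhibition of at least 40%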;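 note: mutant grown at 25 °C; 0% = DMSO wells with yeast and 100% = wells holding no yeast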
# tim10-1 conf: growth inhibitors of tim10-1 mutant yeast, confirmation, single concentration, luminescence, S. cerevisiae; S. cerevisiae tim10-1 ts strain growth, BacTiter-Glo, 24 h; inhibition, % at 20 µM; shares compounds with tim10-1 inh; 7,400 tested, 56% active;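 active = inhibition of yeast growth at or above a set limit in either of two repeat tests at 20 µM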;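 note: tim10-1 mutant grown at permissive 25 °C to find synthetic lethal compounds; 0% = DMSO yeast wells and 100% = medium wells without yeast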
# * marks the source's active call; other numbers are inactive results; · = no result given. This is a sample that favours compounds with a hit; in the whole collection about 4.5% have one here.
SMILES,TIM10 inh,NLRP3 yeast inh,PfHsp90 set2,tim23-1 inh,SKKanGAS inh,tim10-1 inh,tim10-1 conf
CCCNC(=S)Nc1ccc(Nc2ccccc2)cc1,1,25,5,25,-5,42*,24
O=C(c1ccc(CSc2ccccc2)cc1)N1CCN(c2ccccc2)CC1,7,21,-16,32,7,45*,40*
O=C(NC(=S)Nc1ccc(-c2ccc(CO)o2)cc1)c1cccs1,26,21,8,21,·,13,·
Cc1cc(OCCOc2cccc3cccnc23)cc(C)c1Cl,25,26,-30,3,6,41*,4
Nc1nc(Nc2cccc(C(F)(F)F)c2)nc(C(F)(F)F)n1,39,17,45,42,7,44*,35*
Cc1ccc(S(=O)(=O)N2CCOCC2)cc1C(=O)c1nccn1C,-4,3,11,6,-3,-12,·
O=C(NNC(=O)c1ccco1)c1ccc(NS(=O)(=O)c2cccs2)cc1,-2,15,7,1,1,-24,·
O=C(CNC1CCCCC1)Nc1cccc([N+](=O)[O-])c1,0,15,1,3,-3,-4,·
CC1CCC/C(=N\NC(=S)NCc2ccccc2)C1 (centres undefined),28,13,3,35,1,41*,32*
O=C(NCCS(=O)(=O)N1CCN(c2ccc(F)cc2)CC1)C12CC3CC(CC(C3)C1)C2,33,7,·,45,-1,42*,22
CCOc1ccccc1N1CCN(C(=S)NCc2ccco2)CC1,10,11,15,26,1,17,·
CCOC(=O)c1nc(-c2ccc(OC)c(OC)c2)no1,-10,-7,·,6,-8,12,·
NC(=O)CCCn1c(C(=O)c2ccc(Cl)cc2)c2ccc([N+](=O)[O-])cc2[n+]1[O-],-2,21,-30,2,23,-1,·
CCc1ccc(-c2csc(NC(=O)C3CC(=O)N(c4ccc5c(c4)OCCO5)C3)n2)cc1 (centres undefined),25,13,-22,23,28,47*,27
C/C(=N\Nc1ccc([N+](=O)[O-])cc1)c1ccc(C#N)cc1,-13,9,6,-28,1,-6,·
CCc1ccc2oc(C(=O)N3CCN(c4ccccc4OC)CC3)cc(=O)c2c1,12,16,6,39,3,48*,18
CCOC(=O)N1CCN(S(=O)(=O)c2ccc(C(=O)N(CCCN(C)C)c3nc4ccc(CC)cc4s3)cc2)CC1,22,19,-1,18,9,43*,16
COc1ccc(N(CC(=O)NCc2ccco2)C(=O)CNS(=O)(=O)c2ccc(Cl)cc2)cc1,-12,12,-22,11,0,3,·
CC(=O)N1CCN(c2nnc(-c3ccccc3)c3ccccc23)CC1,-30,1,19,-58,-2,-46,·
BrC(=C\c1ccccc1)/C=N/Nc1nc2ccccc2[nH]1,36,4,31,44,29,54*,32*
Cc1cn2c(=O)c(C(=O)N3CCN(c4ccccc4Cl)CC3)cnc2s1,-15,22,20,8,-4,7,·
O=S(=O)(c1ccc(Cl)cc1)N1CCC2(CC1)OCCN2S(=O)(=O)c1cccs1,-3,2,-8,27,7,48*,29*
CCOC(=O)/C(C#N)=C\c1cn(C)c2ccccc12,22,21,11,20,5,41*,15
O=[N+]([O-])c1ccc(C2CC(c3ccccc3)=Nc3ccccc3S2)cc1 (centres undefined),16,19,-17,27,-2,43*,21
Cc1ccccc1SCC(=O)Nc1cccc(C#N)c1,11,19,16,12,4,44*,18
SMILES,TIM10 inh,NLRP3 yeast inh,PfHsp90 set2,tim23-1 inh,SKKanGAS inh,tim10-1 inh,tim10-1 conf
Cc1ccc(S(=O)(=O)Oc2ccccc2/C=C2\SC(=O)NC2=O)cc1,14,6,4,24,8,32,·
CC(CNC(=O)CCc1nnc(CCC2CCCCC2)o1)c1ccccc1 (centres undefined),23,12,-30,21,-3,40,33*
CC(N=c1ccccn1C(=O)Nc1cccc(C(F)(F)F)c1)c1ccco1 (centres undefined),33,16,·,29,-7,41*,33*
CCCCN1CN(S(=O)(=O)c2ccc(OC)cc2)c2nc3ccccc3nc21,22,0,-31,42,27,46*,12
Cc1cc(C(=O)OCC(=O)NC2(C#N)CCCCC2)c(C)o1,10,18,-31,17,·,22,·
Cc1cc(C)n(CCc2nc(-c3cc4ccccc4o3)cs2)n1,23,18,8,43,8,43*,30
COC(=O)C1(Cc2cc(-c3ccccc3)no2)CCN(C(=O)OC(C)(C)C)CC1,21,5,-8,29,0,43*,34*
N#CCOc1ccccc1CNC[C@H]1O[C@@H](n2cnc(C(N)=O)n2)[C@H](O)[C@@H]1O,·,·,23,·,·,·,·
COc1ccc(-c2cc3nnc(-c4ccccc4)nc3s2)cc1,1,17,-10,4,4,3,·
Cn1ncc(Br)c1C(=O)N/N=C/c1ccc(OS(=O)(=O)c2ccccc2)cc1,35,9,·,30,5,45*,25
O=C(NCCCn1ccnc1)c1cc(Cl)cc(Cl)c1,1,-6,10,3,-1,-12,·
Cn1ncc(Cl)c1C(=O)Nc1cccc(Cl)c1,19,17,·,29,0,47*,27
CCSc1nc2c(cnn2-c2ccc(C)cc2)c(=O)[nH]1,14,16,-18,17,14,41*,-6
Cc1ccc(S(=O)(=O)N2CCCCC2)cc1NC(=O)CSc1nnc(C2CC2)n1N,11,20,0,10,·,6,·
O=C(CSc1nnc(NC(=O)C2CC2)s1)Nc1cccc(F)c1,4,7,-9,-3,-4,2,·
O=C(Oc1ccc(F)c(F)c1)c1ccc2c(=O)n3c(nc2c1)CCC3,8,-17,-16,12,4,24,·
